In PubChem BioAssay (Tox21):
Inconclusive results are not listed. Activity calls are given as the source filed them. Calls come from the whole dose curve; as a rule, active = well fitted curve in the direction sought with a large enough effect in the repeat runs; inconclusive = weak or mixed curves; inactive = no such curve, though single readings can be large; an effect the other way counts as inactive or inconclusive.

Assays:
[1] = A CellTox Green Cytotoxicity Assay to monitor cytotoxicity in HepG2 cells - 0 hour (AID 1224882); note: nearly all actives have a fitted effect of over 35% in size
Summary of the method: (§1)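 HepG2, 600 cells/well premixed w/ CellTox Green; 5 h settle, 37 C/5% CO2; pintool cpd add (DMSO); 37 C, 40 h; fluorescence read at 0, 8, 16, 24, 32, 40 h.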

[2] = A CellTox Green Cytotoxicity Assay to monitor cytotoxicity in HepG2 cells - 32 hour (AID 1224883); note: nearly all actives have a fitted effect of over 50% in size
Summary of the method: as §1

[3] = A CellTox Green Cytotoxicity Assay to monitor cytotoxicity in HEK293 cells - 8 hour (AID 1224884); note: nearly all actives have a fitted effect of over 35% in size
Summary of the method: (§2)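 Read-out: fluorescence of a cell-impermeant cyanine dye staining DNA of dead cells, proportional to cytotoxicity. HEK293, 600 cells/well with reagent, compound (23 nL DMSO) added after 5 h; reads at 0, 8, 16, 24, 32, 40 h.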

[4] = qHTS RealTime-Glo MT Cell Viability Assay in HepG2 cells - 16 hour (AID 1224885); note: nearly all actives have a fitted effect of over 50% in size
Summary of the method: (§3)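 Real-time, nonlytic viability: 600 HepG2 cells/well mixed with NanoLuc enzyme plus prosubstrate; 5 h settle, compound (DMSO) added by pintool; luminescence monitored over 40 h at 37 C.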

[5] = qHTS RealTime-Glo MT Cell Viability Assay in HEK293 cells - 8 hour (AID 1224887); note: top concentration of the series differs between compounds; nearly all actives have a fitted effect of over 50% in size
Summary of the method: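 Luminescence readout at each listed time point; HEK293, 600 cells/well, RealTime-Glo MT reagent added with cells; compounds pinned (23 nL in DMSO) after 5 h at 37 C; continuous culture at 37 C.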

[6] = A CellTox Green Cytotoxicity Assay to monitor cytotoxicity in HEK293 cells - 16 hour (AID 1224888); note: nearly all actives have a fitted effect of over 35% in size
Summary of the method: as §2

[7] = qHTS RealTime-Glo MT Cell Viability Assay in HepG2 cells - 0 hour (AID 1224889); note: nearly all actives have a fitted effect of over 50% in size
Summary of the method: as §3

[8] = A CellTox Green Cytotoxicity Assay to monitor cytotoxicity in HepG2 cells - 8 hour (AID 1224890); note: nearly all actives have a fitted effect of over 45% in size
Summary of the method: as §1

[9] = qHTS assay to identify small molecule antagonists of the estrogen receptor alpha (ER-alpha) signaling pathway using the BG1 cell line in the presence of 0.1 nM 17-beta-estradiol - cell viability counter screen (AID 1259241); note: nearly all actives have a fitted effect of over 40% in size
Summary of the method: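 Cytotoxicity counter-screen: live-cell protease activity measured by fluorescence (30 min reagent step) in the same wells. Cells were VM7Luc4E2 with endogenous ER-alpha and ERE-driven luciferase, treated 22 hr at 37C alongside 0.1 nM 17beta-estradiol final.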

Measured: Potency

Cc1cc(C)c(O)c(C)c1
not listed: [9]
inactive: all other assays above

OB(O)O
not listed: [9]
inactive: all other assays above

CC(COCC(C)OC(=O)c1ccccc1)OC(=O)c1ccccc1 (centres undefined)
not listed: [5]
inactive: all other assays above

C=C(C)CC(C)(C)C
not listed: [9]
inactive: all other assays above

COc1ccc2cc3[n+](cc2c1OC)CCc1cc2c(cc1-3)OCO2
not listed: [5] | [9]
inactive: all other assays above

CC(C)(C)NC[C@H](O)COc1nsnc1N1CCOCC1
inactive: all assays above

CC(=O)OC[C@H]1O[C@@](COC(C)=O)(O[C@H]2O[C@H](COC(C)=O)[C@@H](OC(C)=O)[C@H](OC(C)=O)[C@H]2OC(C)=O)[C@@H](OC(C)=O)[C@@H]1OC(C)=O
inactive: all assays above

O=c1c(O)c(-c2ccc(O)c(O)c2)oc2cc(O)cc(O)c12
not listed: [7] | [9]
inactive: all other assays above

CC(=O)OCc1ccc2c(c1)OCO2
inactive: all assays above

CCc1cccc(CC)c1N
inactive: all assays above

C[Si](C)(C)N[Si](C)(C)C
inactive: all assays above

CCCCCCCCCCCCCC(=O)O
inactive: all assays above

CCN(CC)CCNC(=O)c1ccc(N)cc1
inactive: all assays above

O=C(O)Cc1c[nH]c2ccccc12
not listed: [9]
inactive: all other assays above

CCCN(CCC)C(=O)SCC
not listed: [9]
inactive: all other assays above

OC[C@H]1O[C@@H](Oc2ccc(O)cc2)[C@H](O)[C@@H](O)[C@@H]1O
inactive: all assays above

Cc1ccncc1
not listed: [9]
inactive: all other assays above

Cc1ccc(C(C)C)cc1
inactive: all assays above

CC/C(C)=N/O
inactive: all assays above

Cc1cc(CC(=O)O)n(C)c1C(=O)c1ccc(Cl)cc1
inactive: all assays above
